# Experimental data reported in PubChem BioAssay (EPA / NIEHS).
# Inconclusive results are not listed. Active and inactive are the calls of the source. The calls were made as follows: active = hit-call score of the fitted dose curve at least 0.9, where 1 is the maximum; inconclusive = response in the unintended direction; inactive = score below 0.9.
# Experiments:
# [1] = molecular target: rat CYP2C12, Cyp2c12 (gene 25011) (UniProt P11510); assay: NVS_ADME_rCYP2C12: NovaScreen (NVS) CYP450-related Enzyme Activity (ADME) Assay for rat CYP2C12 (AID 2283119)
# Chain of rat CYP2C12, Cyp2c12 (gene 25011) (P11510 whole entry, looked up): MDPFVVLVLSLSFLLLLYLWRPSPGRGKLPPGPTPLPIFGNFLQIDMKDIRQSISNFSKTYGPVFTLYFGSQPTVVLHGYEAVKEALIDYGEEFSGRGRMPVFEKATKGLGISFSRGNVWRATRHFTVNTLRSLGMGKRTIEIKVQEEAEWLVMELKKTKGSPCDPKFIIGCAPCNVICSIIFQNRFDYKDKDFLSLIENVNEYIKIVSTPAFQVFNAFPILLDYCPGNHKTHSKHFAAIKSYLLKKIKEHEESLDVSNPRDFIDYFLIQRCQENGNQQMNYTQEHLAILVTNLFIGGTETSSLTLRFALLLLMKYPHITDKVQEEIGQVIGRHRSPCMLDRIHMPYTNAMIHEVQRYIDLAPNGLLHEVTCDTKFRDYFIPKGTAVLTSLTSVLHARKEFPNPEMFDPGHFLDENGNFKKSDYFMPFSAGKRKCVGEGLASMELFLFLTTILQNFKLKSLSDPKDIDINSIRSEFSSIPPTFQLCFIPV
# Summary of the method: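 Cell-free recombinant rat CYP2C12 activity read by fluorescence 0.5 h after dosing; loss of signal versus acetonitrile control. Primary screen in duplicate at 10 uM; actives then run in concentration-response format.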
# [2] = molecular target: human Acetylcholinesterase (AChE), ACHE (gene 43) (UniProt P22303); assay: NVS_ENZ_hAChE: NovaScreen (NVS) Enzymatic Assay for human Acetylcholinesterase (AChE) (AID 2283129)
# Chain of human Acetylcholinesterase (AChE), ACHE (gene 43) (P22303 whole entry, looked up): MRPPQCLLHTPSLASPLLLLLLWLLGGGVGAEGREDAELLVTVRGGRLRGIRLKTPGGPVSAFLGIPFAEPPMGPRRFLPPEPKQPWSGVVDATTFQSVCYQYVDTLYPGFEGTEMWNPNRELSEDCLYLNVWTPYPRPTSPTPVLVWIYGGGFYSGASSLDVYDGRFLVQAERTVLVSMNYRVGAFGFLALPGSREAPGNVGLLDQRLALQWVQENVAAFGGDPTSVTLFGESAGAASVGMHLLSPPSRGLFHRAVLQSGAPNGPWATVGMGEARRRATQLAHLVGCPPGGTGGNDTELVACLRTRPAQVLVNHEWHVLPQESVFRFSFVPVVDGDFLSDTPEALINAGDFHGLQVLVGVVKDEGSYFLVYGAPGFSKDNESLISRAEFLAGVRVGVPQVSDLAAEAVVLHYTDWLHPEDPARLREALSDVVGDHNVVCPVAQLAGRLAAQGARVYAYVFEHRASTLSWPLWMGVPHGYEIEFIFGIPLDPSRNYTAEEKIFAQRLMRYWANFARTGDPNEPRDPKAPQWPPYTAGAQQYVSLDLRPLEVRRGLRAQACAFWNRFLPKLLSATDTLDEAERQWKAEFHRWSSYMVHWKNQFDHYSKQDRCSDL
# Summary of the method: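 Cell-free colorimetric enzyme-activity assay; compounds read 0.33 hour after dosing, loss of signal vs DMSO baseline. Primary screen in duplicate at 25 uM single concentration, with active compounds retested in concentration series.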
# [3] = molecular target: rat CYP2C13, Cyp2c13 (gene 171521) (UniProt P20814); assay: NVS_ADME_rCYP2C13: NovaScreen (NVS) CYP450-related Enzyme Activity (ADME) Assay for rat CYP2C13 (AID 2283121)
# Chain of rat CYP2C13, Cyp2c13 (gene 171521) (P20814 whole entry, looked up): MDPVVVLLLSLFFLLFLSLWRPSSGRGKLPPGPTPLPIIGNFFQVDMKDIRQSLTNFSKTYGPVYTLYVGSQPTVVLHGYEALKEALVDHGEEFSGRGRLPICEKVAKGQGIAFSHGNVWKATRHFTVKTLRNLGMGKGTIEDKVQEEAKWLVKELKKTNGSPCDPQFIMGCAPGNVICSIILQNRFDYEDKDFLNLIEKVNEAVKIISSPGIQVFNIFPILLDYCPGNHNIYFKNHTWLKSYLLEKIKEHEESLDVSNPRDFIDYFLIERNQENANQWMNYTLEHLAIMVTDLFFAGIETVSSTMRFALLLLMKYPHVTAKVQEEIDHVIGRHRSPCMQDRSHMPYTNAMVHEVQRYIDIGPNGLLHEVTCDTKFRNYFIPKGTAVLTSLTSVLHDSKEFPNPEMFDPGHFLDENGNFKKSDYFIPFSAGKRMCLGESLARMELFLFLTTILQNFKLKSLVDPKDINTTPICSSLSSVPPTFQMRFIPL
# Summary of the method: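 Recombinant rat CYP2C13 with fluorogenic substrate, 0.75 h cell-free incubation; primary screen in duplicate at 10 uM, actives followed in concentration series. Fluorescence loss relative to acetonitrile control indicates inhibition.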
# [4] = molecular target: rat CYP2D1, Cyp2d1 (gene 266684) (UniProt P10633); assay: NVS_ADME_rCYP2D1: NovaScreen (NVS) CYP450-related Enzyme Activity (ADME) Assay for rat CYP2D1 (AID 2283122)
# Chain of rat CYP2D1, Cyp2d1 (gene 266684) (P10633 whole entry, looked up): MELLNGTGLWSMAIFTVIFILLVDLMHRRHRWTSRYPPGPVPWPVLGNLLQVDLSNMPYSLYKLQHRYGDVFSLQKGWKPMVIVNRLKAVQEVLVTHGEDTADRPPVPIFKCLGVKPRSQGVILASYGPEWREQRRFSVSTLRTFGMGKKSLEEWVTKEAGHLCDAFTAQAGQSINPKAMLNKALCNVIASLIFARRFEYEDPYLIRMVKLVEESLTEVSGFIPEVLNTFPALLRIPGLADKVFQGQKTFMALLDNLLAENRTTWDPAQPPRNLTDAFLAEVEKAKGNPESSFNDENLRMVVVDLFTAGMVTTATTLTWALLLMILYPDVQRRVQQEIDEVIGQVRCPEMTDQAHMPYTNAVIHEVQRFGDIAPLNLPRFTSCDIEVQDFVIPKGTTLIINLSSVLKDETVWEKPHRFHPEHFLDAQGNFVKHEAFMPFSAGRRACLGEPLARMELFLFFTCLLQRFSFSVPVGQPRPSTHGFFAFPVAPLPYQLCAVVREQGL
# Summary of the method: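 Cell-free fluorescence enzyme-activity assay on extracted rat CYP2D1 protein, read 0.75 h after dosing. Primary screen in duplicate at 10 uM; qualifying chemicals then run in concentration-response to 20 uM max, loss-of-signal versus acetonitrile baseline.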
# [5] = molecular target: rat CYP2D2, Cyp2d26 (gene 25053) (UniProt P10634); assay: NVS_ADME_rCYP2D2: NovaScreen (NVS) CYP450-related Enzyme Activity (ADME) Assay for rat CYP2D2 (AID 2283124)
# Chain of rat CYP2D2, Cyp2d26 (gene 25053) (P10634 whole entry, looked up): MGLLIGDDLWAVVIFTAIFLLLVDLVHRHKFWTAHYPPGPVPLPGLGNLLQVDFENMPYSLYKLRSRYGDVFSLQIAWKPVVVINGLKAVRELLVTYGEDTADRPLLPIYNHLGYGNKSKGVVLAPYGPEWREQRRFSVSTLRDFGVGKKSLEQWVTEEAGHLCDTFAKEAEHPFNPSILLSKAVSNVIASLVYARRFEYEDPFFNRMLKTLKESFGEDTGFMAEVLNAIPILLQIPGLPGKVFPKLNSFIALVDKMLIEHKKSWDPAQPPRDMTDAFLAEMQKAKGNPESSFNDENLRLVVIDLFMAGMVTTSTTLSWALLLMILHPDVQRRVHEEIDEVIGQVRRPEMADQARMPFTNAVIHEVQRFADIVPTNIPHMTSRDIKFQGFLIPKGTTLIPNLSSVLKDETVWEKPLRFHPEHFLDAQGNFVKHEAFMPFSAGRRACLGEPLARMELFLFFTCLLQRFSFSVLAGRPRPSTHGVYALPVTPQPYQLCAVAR
# Summary of the method: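 Recombinant rat CYP2D2 in a cell-free fluorogenic activity assay, fluorescence read 0.75 h after dosing. Primary screen in duplicate at 10 uM; actives re-run singly in concentration-response to 20 uM, relative to acetonitrile.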
# [6] = molecular target: human Beta-secretase (BACE), BACE1 (gene 23621) (UniProt P56817); assay: NVS_ENZ_hBACE: NovaScreen (NVS) Enzymatic Assay for human Beta-secretase (BACE) (AID 2283140);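 also: hits are inhibitors that reduce fluorescent substrate signal versus DMSO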
# Summary of the method: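 Recombinant BACE1 (SF9 extract) incubated with compound and fluorescent substrate, 1 h. Plates carried positive and DMSO negative controls. Initial single dose 25 uM, duplicate; confirmation by concentration series.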
# [7] = molecular target: rat CYP2C11, Cyp2c11 (gene 29277) (UniProt P08683); assay: NVS_ADME_rCYP2C11: NovaScreen (NVS) CYP450-related Enzyme Activity (ADME) Assay for rat CYP2C11 (AID 2283118)
# Chain of rat CYP2C11, Cyp2c11 (gene 29277) (P08683 whole entry, looked up): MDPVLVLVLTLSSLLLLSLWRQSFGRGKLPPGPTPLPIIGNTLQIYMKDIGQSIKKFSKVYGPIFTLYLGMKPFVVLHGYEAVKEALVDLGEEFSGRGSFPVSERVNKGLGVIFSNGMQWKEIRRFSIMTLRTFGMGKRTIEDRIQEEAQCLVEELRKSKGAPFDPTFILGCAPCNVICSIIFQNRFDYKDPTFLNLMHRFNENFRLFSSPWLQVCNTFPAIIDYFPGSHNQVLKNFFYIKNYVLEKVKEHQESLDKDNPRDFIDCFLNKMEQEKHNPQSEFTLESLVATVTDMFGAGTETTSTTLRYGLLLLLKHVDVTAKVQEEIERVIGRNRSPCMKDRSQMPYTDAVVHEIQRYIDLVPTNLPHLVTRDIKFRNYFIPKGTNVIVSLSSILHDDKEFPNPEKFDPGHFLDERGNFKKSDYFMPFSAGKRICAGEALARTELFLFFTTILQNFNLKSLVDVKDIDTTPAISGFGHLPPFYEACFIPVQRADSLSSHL
# Summary of the method: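 Cell-free recombinant rat enzyme with fluorescent substrate; readout 0.33 h after dosing, loss of signal versus acetonitrile control. Initial duplicate single-point at 10 uM; actives rerun in concentration series.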
# rat CYP3A1, gene 25642 = assay: NVS_ADME_rCYP3A1: NovaScreen (NVS) CYP450-related Enzyme Activity (ADME) Assay for rat CYP3A1 (AID 2283126)
# Summary of the method: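 Cell-free recombinant CYP assay with fluorescent substrate, read 0.5 h after dosing. Screened at 10 uM in duplicate, hits at up to 20 uM in concentration-response; loss of signal versus acetonitrile baseline.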
# Caspase-3 (Homo sapiens) = Caspase-3 (Homo sapiens) (UniProt P42574); assay: NVS_ENZ_hCASP3: NovaScreen (NVS) Enzymatic Assay for human Caspase 3 (CASP3) (AID 2283139)
# Summary of the method: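 Recombinant human caspase-3 from E. coli with a fluorogenic substrate, read by fluorescence 1 h after dosing. Primary screen in duplicate at 25 uM. Actives (for example ≥30% inhibition) rerun as concentration-response up to 50 uM.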
# [8] = molecular target: human AKT serine/threonine Kinase 1 (AKT1), AKT1 (gene 207) (UniProt P31749); assay: NVS_ENZ_hAKT1: NovaScreen (NVS) Enzymatic Assay for human AKT serine/threonine Kinase 1 (AKT1) (AID 2283138)
# Chain of human AKT serine/threonine Kinase 1 (AKT1), AKT1 (gene 207) (P31749 whole entry, looked up): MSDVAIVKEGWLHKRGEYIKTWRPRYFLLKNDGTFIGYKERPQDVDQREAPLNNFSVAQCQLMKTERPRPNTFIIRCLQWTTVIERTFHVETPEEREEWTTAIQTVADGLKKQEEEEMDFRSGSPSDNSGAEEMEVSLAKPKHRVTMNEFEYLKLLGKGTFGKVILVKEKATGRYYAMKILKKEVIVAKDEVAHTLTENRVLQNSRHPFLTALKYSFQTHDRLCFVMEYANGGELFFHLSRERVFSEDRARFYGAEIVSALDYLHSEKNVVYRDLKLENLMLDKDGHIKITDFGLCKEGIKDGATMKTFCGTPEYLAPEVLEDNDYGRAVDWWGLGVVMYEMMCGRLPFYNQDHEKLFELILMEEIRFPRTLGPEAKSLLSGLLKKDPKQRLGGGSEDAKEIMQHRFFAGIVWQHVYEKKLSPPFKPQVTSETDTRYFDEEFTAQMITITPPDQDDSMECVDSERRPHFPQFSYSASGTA
# Summary of the method: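 Signal loss relative to DMSO, measured by fluorescence after electrophoretic separation of substrate and product, indicates inhibition of recombinant enzyme. Readings at 1 h; screening at 25 uM, follow-up curves up to 50 uM.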
# rat CYP2C6, gene 293989 = assay: NVS_ADME_rCYP2C6: NovaScreen (NVS) CYP450-related Enzyme Activity (ADME) Assay for rat CYP2C6 (AID 2283120)
# Summary of the method: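 Cell-free recombinant rat CYP2C6 with fluorogenic substrate, read by fluorescence 1 h after dosing; acetonitrile as negative control. Primary screen at 10 uM in duplicate, actives then in concentration-response up to 20 uM.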
# [9] = molecular target: rat CYP3A2, Cyp3a2 (gene 266682) (UniProt P05183); assay: NVS_ADME_rCYP3A2: NovaScreen (NVS) CYP450-related Enzyme Activity (ADME) Assay for rat CYP3A2 (AID 2283128)
# Chain of rat CYP3A2, Cyp3a2 (gene 266682) (P05183 whole entry, looked up): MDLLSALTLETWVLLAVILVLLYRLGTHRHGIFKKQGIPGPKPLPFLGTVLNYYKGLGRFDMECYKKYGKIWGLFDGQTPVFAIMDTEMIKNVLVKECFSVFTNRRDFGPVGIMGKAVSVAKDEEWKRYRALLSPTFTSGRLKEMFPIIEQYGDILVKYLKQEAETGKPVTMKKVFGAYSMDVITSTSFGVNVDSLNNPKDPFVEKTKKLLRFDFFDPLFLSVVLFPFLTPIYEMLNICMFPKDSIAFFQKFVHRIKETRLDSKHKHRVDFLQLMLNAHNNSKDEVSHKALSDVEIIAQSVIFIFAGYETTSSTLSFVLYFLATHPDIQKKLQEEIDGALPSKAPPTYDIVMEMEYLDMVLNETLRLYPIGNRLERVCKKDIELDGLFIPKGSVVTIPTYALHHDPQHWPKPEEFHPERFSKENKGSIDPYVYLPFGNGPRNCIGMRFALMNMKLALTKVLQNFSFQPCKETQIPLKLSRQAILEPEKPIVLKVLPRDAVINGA
# Summary of the method: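 Cell-free rat CYP3A2 enzyme assay with fluorescent substrate, read 0.5 h after dosing. Primary duplicate screen at 10 uM; actives run in concentration-response up to 20 uM, relative to acetonitrile baseline.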
# rat CYP2B1, gene 24300 = assay: NVS_ADME_rCYP2B1: NovaScreen (NVS) CYP450-related Enzyme Activity (ADME) Assay for rat CYP2B1 (AID 2283117)
# Summary of the method: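 Recombinant rat CYP2B1 with fluorogenic substrate, read at 0.75 h. Primary screen in duplicate at 10 uM; compounds meeting threshold (e.g., 30% inhibition) re-run in concentration-response up to 20 uM. Fitted against acetonitrile control.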
# Caspase-1 (Homo sapiens) = Caspase-1 (Homo sapiens) (UniProt P29466); assay: NVS_ENZ_hCASP1: NovaScreen (NVS) Enzymatic Assay for human Caspase 1 (CASP1) (AID 2283132)
# Summary of the method: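 Cell-free enzymatic assay with E. coli-expressed recombinant protein; fluorescence intensity read 1 hour after dosing. Single-concentration duplicate screen at 25 uM, then concentration-response up to 50 uM; activity fitted relative to DMSO, loss of signal meaning inhibition.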
# [10] = molecular target: human AKT serine/threonine Kinase 2 (AKT2), AKT2 (gene 208) (UniProt P31751); assay: NVS_ENZ_hAKT2: NovaScreen (NVS) Enzymatic Assay for human AKT serine/threonine Kinase 2 (AKT2) (AID 2283141)
# Chain of human AKT serine/threonine Kinase 2 (AKT2), AKT2 (gene 208) (P31751 whole entry, looked up): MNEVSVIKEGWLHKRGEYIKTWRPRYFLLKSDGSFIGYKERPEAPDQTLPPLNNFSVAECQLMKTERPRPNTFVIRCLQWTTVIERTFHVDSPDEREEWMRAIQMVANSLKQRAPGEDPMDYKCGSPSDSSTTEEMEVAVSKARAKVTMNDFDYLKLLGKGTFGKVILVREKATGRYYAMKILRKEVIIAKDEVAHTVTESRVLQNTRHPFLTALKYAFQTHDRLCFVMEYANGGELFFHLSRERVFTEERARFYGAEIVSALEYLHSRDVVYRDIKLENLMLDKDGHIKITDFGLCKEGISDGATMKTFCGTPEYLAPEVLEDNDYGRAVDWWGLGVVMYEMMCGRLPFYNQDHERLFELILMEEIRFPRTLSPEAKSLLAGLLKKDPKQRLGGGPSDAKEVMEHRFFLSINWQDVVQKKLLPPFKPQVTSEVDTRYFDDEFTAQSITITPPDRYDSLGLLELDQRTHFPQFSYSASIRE
# Summary of the method: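 Cell-free fluorescence/electrophoretic mobility shift readout of recombinant human AKT2 activity, 1 h after chemical dosing. Duplicate primary screen at 25 uM, then singleton concentration-response up to 50 uM; loss of signal versus DMSO baseline.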
# [11] = molecular target: human Caspase 10 (CASP10), CASP10 (gene 843) (UniProt Q92851); assay: NVS_ENZ_hCASP10: NovaScreen (NVS) Enzymatic Assay for human Caspase 10 (CASP10) (AID 2283133)
# Summary of the method: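 Recombinant human caspase-10 from E. coli, cell-free fluorogenic substrate assay read 1 h after dosing. Primary duplicate screen at 25 uM; hits (e.g. ≥30% inhibition) run singly in concentration-response up to 50 uM, normalised to DMSO.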
# [12] = molecular target: human Caspase 2 (CASP2), CASP2 (gene 835) (UniProt P42575); assay: NVS_ENZ_hCASP2: NovaScreen (NVS) Enzymatic Assay for human Caspase 2 (CASP2) (AID 2283135)
# Summary of the method: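 E. coli-expressed enzyme in a cell-free protease assay, fluorescence read 1 h after dosing. Compounds at 25 uM in duplicate, with concentration-response up to 50 uM for hits; loss of signal against DMSO baseline.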
# [13] = molecular target: human Acid Phosphatase 1 (ACP1), ACP1 (gene 52) (UniProt P24666); assay: NVS_ENZ_hACP1: NovaScreen (NVS) Enzymatic Assay for human Acid Phosphatase 1 (ACP1) (AID 2283136)
# Chain of human Acid Phosphatase 1 (ACP1), ACP1 (gene 52) (P24666 whole entry, looked up): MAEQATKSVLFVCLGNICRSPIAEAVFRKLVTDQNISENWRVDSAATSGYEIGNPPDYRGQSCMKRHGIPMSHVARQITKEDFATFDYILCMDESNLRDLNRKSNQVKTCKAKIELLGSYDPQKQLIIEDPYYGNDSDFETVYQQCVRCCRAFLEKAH
# Summary of the method: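 Recombinant enzyme expressed in Sf9 cells, tested cell-free; activity read by fluorescence with electrophoretic mobility shift separation of substrate and product, 1.5 h after dosing. Primary screen in duplicate at 25 uM, actives then run in concentration series; loss of signal versus DMSO.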
# [14] = molecular target: human AMP-activated Protein Kinase, alpha 1 (AMPKa1), PRKAA1 (gene 5562) (UniProt Q13131); assay: NVS_ENZ_hAMPKa1: NovaScreen (NVS) Enzymatic Assay for human AMP-activated Protein Kinase, alpha 1 (AMPKa1) (AID 2283130)
# Summary of the method: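 Recombinant human AMPKα1 activity was measured cell-free by fluorescent substrate conversion with electrophoretic mobility-shift separation, 1 h after dosing. Duplicate single-point screening was at 25 uM; actives (≥30% inhibition) were retested in concentration-response up to 50 uM.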
smiles,measurement,setting,value
CNC(=O)Oc1ccccc1OC(C)C,outcome,[1],inactive
same,AC50,[2],25 µM (active)
O=C(Nc1ccccc1)Nc1cnns1,outcome,[1],inactive
same,outcome,[3],inactive
same,AC50,[4],8.7 µM (active)
same,AC50,[5],4.41 µM (active)
same,AC50,[6],10.7 µM (active)
CCOC1Oc2ccc(OS(C)(=O)=O)cc2C1(C)C (stereo not given),AC50,[7],4.18 µM (active)
same,AC50,[1],2.33 µM (active)
same,AC50,[3],7.5 µM (active)
same,outcome,[4],inactive
same,AC50,"rat CYP3A1, gene 25642",6.95 µM (active)
same,outcome,Caspase-3 (Homo sapiens),inactive
COC(=O)c1ccccc1CS(=O)(=O)NC(=O)Nc1nc(OC)cc(OC)n1,outcome,[8],inactive
CNC(=O)CSP(=S)(OC)OC,AC50,"rat CYP2C6, gene 293989",4.77 µM (active)
same,AC50,[9],5.06 µM (active)
same,outcome,[8],inactive
CN1CSC(=S)N(C)C1,AC50,"rat CYP2B1, gene 24300",3.9 µM (active)
same,outcome,Caspase-1 (Homo sapiens),inactive
same,outcome,[10],inactive
COP(=S)(OC)Oc1ccc(SC)c(C)c1,AC50,"rat CYP2C6, gene 293989",1.83 µM (active)
[2H]C1([2H])[n+]2ccccc2-c2cccc[n+]2C1([2H])[2H],outcome,[1],inactive
same,AC50,[5],10 µM (active)
same,outcome,[2],inactive
CCCN(CCOc1c(Cl)cc(Cl)cc1Cl)C(=O)n1ccnc1,AC50,"rat CYP2B1, gene 24300",0.0338 µM (active)
same,AC50,[7],0.0766 µM (active)
same,AC50,[1],4.58 µM (active)
same,AC50,"rat CYP2C6, gene 293989",0.166 µM (active)
same,AC50,[3],0.191 µM (active)
same,AC50,[4],1.22 µM (active)
same,AC50,[5],0.159 µM (active)
same,AC50,"rat CYP3A1, gene 25642",0.549 µM (active)
same,AC50,[9],1.39 µM (active)
CCC(C)Nc1c([N+](=O)[O-])cc(C(C)(C)C)cc1[N+](=O)[O-] (stereo not given),outcome,[3],inactive
CC(C)N(C(=O)COc1nnc(C(F)(F)F)s1)c1ccc(F)cc1,AC50,[7],6.6 µM (active)
same,AC50,"rat CYP2C6, gene 293989",7.85 µM (active)
same,AC50,[5],10 µM (active)
same,AC50,"rat CYP3A1, gene 25642",7.94 µM (active)
same,AC50,[2],16.5 µM (active)
CCOCN(C(=O)CCl)c1c(C)cccc1CC,AC50,"rat CYP2C6, gene 293989",10 µM (active)
COC(=O)c1ccccc1S(=O)(=O)NC(=O)N(C)c1nc(C)nc(OC)n1,AC50,[11],6.07 µM (active)
same,outcome,[8],inactive
same,outcome,[10],inactive
COP(=S)(OC)Oc1ccc([N+](=O)[O-])cc1,AC50,[7],2.77 µM (active)
same,AC50,[1],6.47 µM (active)
same,AC50,"rat CYP2C6, gene 293989",0.344 µM (active)
same,AC50,[3],6.55 µM (active)
same,AC50,"rat CYP3A1, gene 25642",6.49 µM (active)
same,AC50,[9],4.97 µM (active)
same,outcome,[2],inactive
Clc1ccccc1-c1nnc(-c2ccccc2Cl)nn1,outcome,[10],inactive
C#CCN1C(=O)COc2cc(F)c(N3C(=O)C4=C(CCCC4)C3=O)cc21,AC50,[3],0.992 µM (active)
same,AC50,[9],5.33 µM (active)
same,outcome,[12],inactive
same,outcome,[13],inactive
N#Cc1c(Cl)c(Cl)c(Cl)c(C#N)c1Cl,outcome,[1],inactive
same,outcome,[5],inactive
same,AC50,"rat CYP3A1, gene 25642",1.22 µM (active)
same,AC50,[9],0.241 µM (active)
same,outcome,[2],inactive
same,AC50,[14],4.96 µM (active)
same,outcome,[8],inactive
same,outcome,[10],inactive
Cc1[nH]c(=O)n(C(C)(C)C)c(=O)c1Cl,AC50,[4],3.45 µM (active)
CCC(C)(C)C(=O)OC1=C(c2ccc(Cl)cc2Cl)C(=O)OC12CCCCC2,AC50,[6],17.6 µM (active)
